PubChem BioAssay
Several values for one entry are separate records, joined by “and”; a condition that tells them apart may be missing. Equal values may be shown once. Activity calls are given as the source filed them.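 Rule for the calls, unless noted: active = compounds giving at least 50% inhibition in the cell-based MKP-3 phosphatase rescue imaging test; inactive = the rest.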

Legend:
[1] = inhibitors of TNFa-induced NFkB p65 translocation, primary screen, imaging, HUVEC, MLSMR starter and 10KST1 sets (AID 438;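 active = inhibition above 20% together with a positive visual image hit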;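 note: compound added about 3h40 before a 20 min TNFalpha stimulation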;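 for inhibition: signal is the nuclear over cytoplasmic p65 intensity ratio per well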); details: HUVEC TNFa-induced p65 nuclear translocation; cell count: measured here: nuclei count (cytotoxicity indicator), at 2.08 µM; inhibition: at 2 µM, stronger effect = higher value, 0% TNFa-plus-vehicle, 100% no-TNFa wells
[2] = endothelial E-selectin expression blockers – imaging, HUVEC, immunofluorescence, MLSMR starter and 10KST1 sets, primary screen (AID 487;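 active = visually confirmed hit in the image check and inhibition above 20%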;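 for inhibition: signal is fraction of cell area covered by stained E-selectin grains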;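 for nuclei count: 100% = median nuclei count of all wells on the same plate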); details: HUVEC TNFalpha-induced E-selectin immunofluorescence imaging, at 2 µM; inhibition: stronger effect = higher value; nuclei count: measured here: cell number, toxicity
[3] = Primary imaging screen for DUSP6 inhibitors that restore phospho-Erk in transfected HeLa cells, chemical complementation (AID 609); details: HeLa MKP-3 transfected, phospho-Erk imaging KS statistic, at 10 µM, cells stimulated with TPA for 15 min;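 for inhibition: phospho-Erk level distribution per well compared with pooled transfected vehicle control wells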
[4] = biological target: Dual specificity protein phosphatase 6 (Homo sapiens) (UniProt Q16828); experiment: as above; details: HeLa MKP-3 transfected, phospho-Erk imaging KS statistic; at 10 µM; stronger effect = higher value; cells stimulated with TPA for 15 min
Chain of Dual specificity protein phosphatase 6 (Homo sapiens) (Q16828 whole entry, looked up): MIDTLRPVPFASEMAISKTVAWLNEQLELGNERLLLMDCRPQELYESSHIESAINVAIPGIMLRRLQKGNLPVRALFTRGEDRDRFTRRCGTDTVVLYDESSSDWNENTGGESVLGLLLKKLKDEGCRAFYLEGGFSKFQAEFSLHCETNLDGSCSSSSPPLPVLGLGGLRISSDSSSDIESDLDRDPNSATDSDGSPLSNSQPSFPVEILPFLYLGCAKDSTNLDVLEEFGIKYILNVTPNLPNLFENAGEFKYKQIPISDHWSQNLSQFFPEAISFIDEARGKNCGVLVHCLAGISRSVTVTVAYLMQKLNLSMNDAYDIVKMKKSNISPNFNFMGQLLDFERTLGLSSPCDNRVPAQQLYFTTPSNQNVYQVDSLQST

[5] = biological target: Voltage-gated potassium channel subunit beta-2 (Rattus norvegicus) (UniProt P62483); experiment: inhibitors of rat Kvbeta2 reductase activity – biochemical, NADPH fluorescence, primary screen (AID 622;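 active = fluorescence slope higher than the sample average by over 3 SD, cut at about -0.22 in these data, passing the limit was not always enough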;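 note: slope of raw intensity against log time taken from 70 to 1610 s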); details: recombinant KvBeta, 4-cyanobenzaldehyde reduction, at 10 µM, stronger effect = higher value
Chain of Voltage-gated potassium channel subunit beta-2 (Rattus norvegicus) (P62483 whole entry, looked up): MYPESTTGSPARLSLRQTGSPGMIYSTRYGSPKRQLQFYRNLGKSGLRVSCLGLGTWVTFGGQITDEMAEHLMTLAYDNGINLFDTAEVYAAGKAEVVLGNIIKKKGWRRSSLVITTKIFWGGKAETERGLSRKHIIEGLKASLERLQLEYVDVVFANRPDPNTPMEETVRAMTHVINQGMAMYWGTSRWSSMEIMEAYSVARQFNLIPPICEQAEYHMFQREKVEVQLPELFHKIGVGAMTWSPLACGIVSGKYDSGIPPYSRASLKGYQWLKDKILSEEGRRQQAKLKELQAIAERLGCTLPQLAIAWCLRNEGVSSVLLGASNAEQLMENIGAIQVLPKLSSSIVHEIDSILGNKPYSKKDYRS

[6] = biological target: Voltage-gated potassium channel subunit beta-2 (Rattus norvegicus) (UniProt P62483); experiment: enhancers of rat Kvbeta2 NADPH turnover – biochemical, NADPH fluorescence, primary screen (AID 623;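 active = NADPH fluorescence slope more negative than the mean of all samples by about 3 SD, 99.7% confidence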;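 note: fluorescence intensity change per second fitted from 20 to 320 s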); details: Recombinant KvBeta, NADPH fluorescence decrease slope, 10 min; at 10 µM; stronger effect = lower value
[7] = biological target: Muscarinic acetylcholine receptor M4 (Homo sapiens) (UniProt P08173); experiment: M4-linked GIRK flux change, two-sided – cell-based, HEK293 M4/GIRK, thallium flux, BTC-AM, M4 allosteric agonist project, primary screen (AID 625;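 active = fluorescence slope after compound addition differing from the mean of all tested samples at 99.7% confidence, mostly higher but some lower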;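 note: thallium influx through GIRK channels coupled to M4 in HEK293 cells with BTC-AM dye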); details: at 10 µM, actives lie on both sides
Chain of Muscarinic acetylcholine receptor M4 (Homo sapiens) (P08173 whole entry, looked up): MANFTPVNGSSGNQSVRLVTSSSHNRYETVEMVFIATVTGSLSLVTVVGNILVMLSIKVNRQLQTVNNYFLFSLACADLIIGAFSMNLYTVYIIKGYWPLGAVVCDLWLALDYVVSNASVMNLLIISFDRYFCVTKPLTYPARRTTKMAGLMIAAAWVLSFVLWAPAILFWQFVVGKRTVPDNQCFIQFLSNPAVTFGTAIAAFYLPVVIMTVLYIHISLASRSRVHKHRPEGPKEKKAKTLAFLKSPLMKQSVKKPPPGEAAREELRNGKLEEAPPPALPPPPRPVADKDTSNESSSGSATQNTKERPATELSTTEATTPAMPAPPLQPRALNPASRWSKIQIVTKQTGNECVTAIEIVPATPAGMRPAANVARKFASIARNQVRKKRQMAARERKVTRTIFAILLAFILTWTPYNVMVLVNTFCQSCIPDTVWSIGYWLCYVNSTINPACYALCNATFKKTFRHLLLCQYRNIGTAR

[8] = inhibitors of larval lipid processing in zebrafish, primary screen, whole organism, PED6 fluorescence, gall bladder and intestine (AID 686;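 active = a full or partial loss of lipid-probe fluorescence in the fish gall bladder, intestine or both, judged by eye; inactive = no fluorescence loss, or compound toxic to the fish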;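 note: larvae 5 to 7 days old with five fish per well; signal comes from phospholipase A2 cleavage of quenched PED6 carried via bile; overnight exposure to compound and PED6 before scoring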); details: Zebrafish larvae PED6 lipid processing, fluorescence scoring; screened at 20 µM (by protocol)
[9] = loss of swimming-algae plug formation – whole organism, Chlamydomonas reinhardtii, WT vs cilia-less mutant, absorbance, 96-well, primary screen (AID 463189;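 active = inhibition at or above 50% relative to wild type and mutant plate controls; inactive = inhibition below 50%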;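 note: 0% = wild type cc124 cells in DMSO and 100% = ciliumless bld1 mutant cells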); details: Chlamydomonas reinhardtii gravitaxis, OD600 absorbance, 2 days; at 10 µM; stronger effect = higher value
[10] = biological target: Alpha-2C adrenergic receptor (Homo sapiens) (UniProt P18825); experiment: compounds altering alpha2C-coupled GIRK flux – cell-based, HEK293 alpha2C/GIRK1/2, thallium flux, primary screen (AID 624;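 active = fluorescence slope after compound addition differing from the mean of all screened samples at 99.7% confidence, in either direction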;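 note: slope of fluorescence ratio to pre-addition baseline per second over 15 to 24 s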); details: thallium flux BTC fluorescence, at 10 µM, actives lie on both sides
Chain of Alpha-2C adrenergic receptor (Homo sapiens) (P18825 whole entry, looked up): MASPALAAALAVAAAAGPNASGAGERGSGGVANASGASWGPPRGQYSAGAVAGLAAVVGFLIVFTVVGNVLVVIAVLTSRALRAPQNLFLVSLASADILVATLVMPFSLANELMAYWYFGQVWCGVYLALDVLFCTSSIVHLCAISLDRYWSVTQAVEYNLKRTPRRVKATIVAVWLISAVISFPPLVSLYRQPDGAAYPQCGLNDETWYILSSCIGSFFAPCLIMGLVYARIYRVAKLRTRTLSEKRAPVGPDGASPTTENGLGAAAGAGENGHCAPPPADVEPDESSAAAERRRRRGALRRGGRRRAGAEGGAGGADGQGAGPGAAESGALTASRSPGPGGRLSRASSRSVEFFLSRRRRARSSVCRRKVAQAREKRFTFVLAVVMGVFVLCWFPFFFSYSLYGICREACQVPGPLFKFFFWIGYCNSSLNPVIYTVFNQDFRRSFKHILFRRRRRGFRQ

[11] = reduction of polyQ htt aggregates in cells – imaging, exon1htt(103Q)mCFP cells, high-content imaging, primary screen (AID 483;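 active = visual image review flags a hit and inhibition of aggregation exceeds 20%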;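 note: compound exposure lasted 3 days before fixation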;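 for nuclei count: percent of the per-plate median nuclei count of sample wells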); details: exon1htt(103Q)mCFP cell line, aggregate imaging, at 2 µM; inhibition of aggregation: stronger effect = higher value; nuclei count: measured here: cell count, toxicity
[12] = blockers of RIG-like receptor reporter activation – cell-based, Sendai virus stimulus, luciferase, 10K MLSCN set, TLR/RLR signaling modifier project, primary screen (AID 602276;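 active = inhibition at or above 50% at 10 µM; inactive = inhibition below 50%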;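 note: firefly luciferase from ISG56 promoter only with Renilla not read in this screen; 0% = Sendai virus plus DMSO and 100% = medium plus DMSO without virus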); details: HEK293 RL24 IRF3 luciferase reporter, at 10 µM, stronger effect = higher value
[13] = TLR3 IRF3 reporter activation blockers – cell-based, poly I:C stimulus, luciferase, 10K MLSCN set, primary screen (AID 602277;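 active = inhibition of the reporter signal at or above 50%; inactive = inhibition below 50%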); details: HEK293-TLR3 RL24 IRF3 luciferase reporter, at 10 µM, stronger effect = higher value
[14] = measured here: cell density z-score
[15] = measured here: nuclear c-Myc green intensity z-score
[16] = measured here: nuclear pErk red intensity z-score, stronger effect = higher value

Row | SMILES | cell count [1] | inhibition [1] | inhibition [2] | nuclei count [2] | z-score [3, 14] | z-score [3, 15] | z-score [3, 16] | inhibition [4] | fluorescence slope [5] | NADPH fluorescence slope [6] | fluorescence slope [7] | outcome [8] | inhibition [9] | slope [10] | inhibition of aggregation [11] | nuclei count [11] [%] | inhibition [12] | inhibition [13]
1 | O=C(O)c1c[nH]c2ccc(S(=O)(=O)N3CCOCC3)cc12 | 597 | -4.4% (inactive) | -208% (inactive) | 144% | -0.324 | -1.59 | 0.18 | 5.42% (inactive) | -0.496 (inactive) | -6.6e-05 (inactive) | 0.00433 (inactive) | inactive | 8.59% (inactive) |  |  |  |  | 
2 | CCCCc1c(C)c2ccc(OCC(C)=O)cc2oc1=O | 647 | -10% (inactive) | 51.6% (inactive) | 90.6% | -2.59 | 0.867 | -5.29 | 47.6% (inactive) | -0.472 (inactive) | -3.8e-05 (inactive) | 0.00708 (inactive) | inactive | -0.273% (inactive) |  |  |  |  | 
3 | c1ccc(CSc2nnc(SCc3ccccn3)s2)nc1 | 352 | -20.9% (inactive) |  | 173% | 1.06 | -1.17 | 0.36 | 3.66% (inactive) | -0.405 (inactive) | -5.6e-05 (inactive) |  | inactive | -2.59% (inactive) | 0.00665 (inactive) |  |  |  | 
4 | CCCc1nc(NC2CCCCC2)c(C#N)c2c1COC(C)(C)C2 | 517 | -11.1% (inactive) | -55.9% (inactive) | 114% | -0.306 | -0.0962 | -0.825 | -3.95% (inactive) | -0.492 (inactive) | -6.5e-05 (inactive) | 0.00613 (inactive) | inactive | -12.9% (inactive) |  |  |  |  | 
5 | Cc1ccc(Cn2ncc3c(N4CCN(c5ccc(C)cc5)CC4)ncnc32)cc1 | 548 | -0.1% (inactive) | 2.9% (inactive) | 164% | 0.777 | 0.779 | 1.42 | 17.8% (inactive) | -0.39 (inactive) | -5.3e-05 (inactive) | 0.00638 (inactive) | inactive | -10.9% (inactive) |  |  |  |  | 
6 | Nc1nonc1C(=O)NCCN=Cc1cc(Cc2ccccc2)cc(Br)c1O | 537 | -4.9% (inactive) | 49.5% (inactive) | 156% | -0.875 | 1.06 | 0.686 | -1.98% (inactive) | -0.41 (inactive) | -6.3e-05 (inactive) | 0.00522 (inactive) | inactive | -5.78% (inactive) |  |  |  |  | 
7 | CC(=O)OCC(=O)[C@@]1(O)CC[C@H]2[C@@H]3CCC4=CC(=O)CC[C@]4(C)[C@H]3C(=O)C[C@@]21C |  |  | -92.4% (inactive) | 97.4% | -1.29 | -1.69 | 0.158 | 3.59% (inactive) | -0.477 (inactive) | -6.1e-05 (inactive) |  |  | 9.11% (inactive) and 28.9% (inactive) | 0.00575 (inactive) | 16.5% (inactive) | 99.5 | 3.98% (inactive) | 27.5% (inactive)
8 | CCC(C(=O)Nc1ncn[nH]1)(C(F)(F)F)C(F)(F)F | 692 | 5.8% (inactive) | -106% (inactive) | 171% | 0.655 | 0.101 | -0.238 | 7.93% (inactive) | -0.479 (inactive) | -4.9e-05 (inactive) | 0.0062 (inactive) | inactive | 27.8% (inactive) |  |  |  |  | 
9 | Cc1cc(NC(=O)CSc2nc(-c3cccnc3)ccc2C#N)no1 | 733 | -10.3% (inactive) | -53% (inactive) | 171% | 0.472 | 0.655 | -0.248 | 4.25% (inactive) | -0.414 (inactive) | -4.1e-05 (inactive) | 0.00502 (inactive) | inactive | 44.8% (inactive) |  |  |  |  | 
10 | COC(=O)C1=C(C)N=C2SC(C)C(=O)N2C1c1ccc(C(=O)OC)cc1 (stereo unspecified) | 746 | -2.4% (inactive) | -42.3% (inactive) | 164% | 0.938 | -0.219 | -3.03 | 9.61% (inactive) | -0.448 (inactive) | -4.8e-05 (inactive) | 0.00486 (inactive) | inactive | 1.12% (inactive) |  |  |  |  | 
11 | CCN(CC)CC(=O)Nc1c(C)cccc1C | 642 and 715 | -6.5% (inactive) and -1% (inactive) | -39.3% (inactive) and -82.5% (inactive) | 130% and 116% | -0.149 and 1.01 | 0.72 and -0.684 | -0.101 and 0.844 | 15.3% (inactive) and 14.6% (inactive) | -0.457 (inactive) and -0.466 (inactive) | 7.7e-06 (inactive) and -5.7e-05 (inactive) |  |  |  | 0.00536 (inactive) and 0.0061 (inactive) |  |  | 11.4% (inactive) and 10.3% (inactive) | 39.6% (inactive) and 42.7% (inactive)
12 | COC(=O)CSc1ncnc2c1sc1nc(-c3ccco3)c3c(c12)CC(C)(C)OC3 | 514 | -12.6% (inactive) | -71.6% (inactive) | 130% | -0.117 | 0.288 | -0.223 | 9.91% (inactive) | -0.364 (inactive) | -2e-06 (inactive) | 0.00608 (inactive) | inactive | -8.07% (inactive) |  |  |  |  | 
